In the library only some 5.4% were active in any assay of this set; here they are far more common.
rCAG binder: r(CAG) repeat RNA binding; AID 651821; 370,000 tested, 1.3% active; TO-PRO-1 dye displacement fluorescence; inhibition, % at 3 µM;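 active = inhibition above the plate cutoff, the mean of all test compounds on that plate plus 3 SD, cut at about 35% in these data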;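 note: 0% = DMSO alone and 100% = 100 µM mitoxantrone as full dye displacement; higher means more dye released from RNA so lower well fluorescence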
A3A deaminase: inhibitors of human APOBEC3A DNA deaminase. P31941. recombinant A3A, FAM/TAMRA ssDNA deamination fluorescence. inhibition, % at 20 µM. 330,000 tested, 0.41% active;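 active = at least 40% inhibition at 20 µM here, with at most 30% in a related deaminase screen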;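 note: plate controls were A3A with DMSO for no effect and wells lacking A3A enzyme for full effect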
APOBEC3G inh: blocks human APOBEC3G single-stranded DNA deamination | inhibition, % at 20 µM | Q9HC16 | recombinant A3G, ssDNA deamination FAM/TAMRA fluorescence | 330,000 tested, 0.28% active;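 active = inhibition of at least 40% at 20 µM, with no more than 30% in the related APOBEC3A deaminase screen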;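 note: plate controls were DMSO wells with A3G for no effect and wells lacking A3G enzyme for full effect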
PHOSPHO1 block: blocks human PHOSPHO1 phosphatase activity | Q8TCT1 | recombinant PHOSPHO1, absorbance phosphatase assay | inhibition, % at 13.3 µM | 290,000 tested, 1.1% active | AID 1565; in the data active = inhibition above about 60%
Target sequence (Q8TCT1 whole entry, looked up): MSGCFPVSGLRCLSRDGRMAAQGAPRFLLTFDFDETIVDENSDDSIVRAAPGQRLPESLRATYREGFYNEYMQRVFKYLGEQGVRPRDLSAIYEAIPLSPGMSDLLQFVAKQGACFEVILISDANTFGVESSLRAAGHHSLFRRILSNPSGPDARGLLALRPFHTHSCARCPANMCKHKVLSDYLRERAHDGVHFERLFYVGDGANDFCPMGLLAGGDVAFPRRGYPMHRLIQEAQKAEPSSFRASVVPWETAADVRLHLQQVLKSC
ALR inh: inhibitors of human sulfhydryl oxidase ALR; P55789; purified ALR, DTT oxidation, H2O2 HRP-luminol luminescence; inhibition, % (test concentration not listed); 290,000 tested, 3.8% active; AID 485317;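 active = mean replicate inhibition above about 79%, with every replicate also reaching it, limit read from the data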
Target sequence (P55789 whole entry, looked up): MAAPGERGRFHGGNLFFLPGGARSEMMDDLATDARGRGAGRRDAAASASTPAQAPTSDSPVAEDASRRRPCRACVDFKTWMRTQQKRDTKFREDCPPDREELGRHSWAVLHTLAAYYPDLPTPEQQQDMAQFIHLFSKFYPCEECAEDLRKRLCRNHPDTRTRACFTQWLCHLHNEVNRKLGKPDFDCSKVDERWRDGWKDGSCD
aDG glyco act: alpha-DG glycosylation activation | activation, % at 10 µM | Pro5-aDG cells, alpha-DG glycosylation AlphaScreen (IIH6); 0% Pro5, 100% B10-LARGE cell signal | 360,000 tested, 0.22% active;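 active = activation of at least 8% versus controls, or a plate z-score of at least 8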;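 note: Pro5 are CHO cells carrying HIG-tagged alpha-DG that lacks glycosylation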
aDG glyco conf: alpha-DG glycosylation activation, confirmation; Pro5-aDG cells, IIH6 AlphaLISA; scaled to LARGE-overexpressing B10 cells as 100%; activation, % at 10 µM (by protocol); 600 tested, 17% active; shares compounds with aDG glyco act;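 active = activation of at least 7% in one or more replicates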;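 note: cells exposed to compound for two days before detection; 0% = DMSO-treated Pro5 cells and 100% = DMSO-treated B10-LARGE cells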
An asterisk follows results filed as active; / = no result given.

SMILES	rCAG binder	A3A deaminase	APOBEC3G inh	PHOSPHO1 block	ALR inh	aDG glyco act	aDG glyco conf
Cc1c(C(=O)NCc2cccc(Cl)c2)sc(=O)n1Cc1cccc(F)c1	-1	/	/	/	/	6.8*	0
COc1ccc(N2CCN(CCNS(=O)(=O)c3cccc4nsnc34)CC2)cc1	-5	/	/	4	/	0	/
CCOC(=O)n1cnc2nc(N)nc(SC)c21	3	/	/	/	/	0	/
O=C(Nc1ccc(N2CCCCCC2)cc1)c1cccc(S(=O)(=O)N2CCOCC2)c1	9	-7	-11	/	19	2.8*	1
O=C(N[C@@H]1C[C@@H]2O[C@@H](CO)CC[C@@H]2O[C@@H]1CCc1ccc(-c2ccccc2)cc1)c1cnccn1	6	/	/	/	/	/	/
O=C(O)c1ccc(COc2ccccc2Cl)cc1	3	-3	-8	-34	-3	0	/
COC(=O)[C@]12C[C@H](CC(=O)NCCCCc3ccccc3)C(=O)N(Cc3ccccc3)C1=C[C@H](C(C)(C)C)O[C@@H]2C	2	/	/	/	/	/	/
Cc1cccc(Nc2nc(N)nc(CN3CCN(c4ccccc4F)CC3)n2)c1	-10	-1	-4	/	-4	0	/
NCc1csc(Nc2ccc(C(=O)c3ccccc3)cc2)n1	13	/	/	/	/	0	/
O=C(c1ccc(F)cc1Cl)N1CCC(Oc2cccnc2)CC1	-1	/	/	/	/	/	/
Cc1cc(Nc2cccc([N+](=O)[O-])c2)cc(=O)n1-c1cccc([N+](=O)[O-])c1	6	/	/	/	/	/	/
Cc1ccc2nc(SCC(=O)c3c(N)n(C)c(=O)n(C)c3=O)[nH]c2c1	3	5	-1	-114	6	0	/
COCCCn1cn[nH]c1=S	-1	2	1	-27	-6	6.3*	3
Cc1cc(C(=O)Nc2ccc(Cl)cc2)n(-c2ccccc2)n1	-1	-1	-8	19	-4	2.7*	0
Cc1cc(NC(=O)Cc2ccccc2)c2ccccc2n1	-6	1	-9	-12	-12	7.5*	0
CCOC(=O)C(=CNc1cc(C)nn1-c1ccc(C)cc1)C(=O)OCC	-10	-3	-4	3	4	4.7*	1
COC(=O)[C@H](CC(C)C)N1Cc2nnn(Cc3ccccc3)c2-c2cc(F)ccc2S1(=O)=O	0	/	/	/	/	/	/
O=C(Cc1cccs1)N/N=C\c1ccc([N+](=O)[O-])s1	3	-1	-13	21	-33	13*	3.9*
O=C1NC[C@H](CCCCN2C[C@H](Cc3ccccc3)N(CC3CCCCC3)C(=O)C2=O)N(CCc2ccccc2)C1=O	2	/	/	/	/	0	/
O=C1N[C@@H](Cc2ccccc2)C(=O)N2[C@H]1CSCCS2(=O)=O	3	/	/	/	/	/	/
C[C@@H]1CN([C@H](C)CO)C(=O)CCCn2nncc2CO[C@@H]1CN(C)C(=O)CCC(F)(F)F	1	/	/	/	/	7.3*	0
c1csc(-c2nc3c4ccccc4c4ccccc4c3[nH]2)c1	60*	-4	-2	-4	/	5.5*	4
CCN(CC)S(=O)(=O)c1ccc(C)c(NC(=S)N2CCN(C/C=C/c3ccccc3)CC2)c1	0	2	-2	28	-20	8.6*	1
Cn1c(SCc2cccc([N+](=O)[O-])c2)nc2ccccc2c1=O	0	-1	-1	/	/	2.6*	0
CC(C)(C)N1Cc2nnn(CC3CCCCC3)c2-c2ccccc2S1(=O)=O	-1	/	/	/	/	/	/
SMILES	rCAG binder	A3A deaminase	APOBEC3G inh	PHOSPHO1 block	ALR inh	aDG glyco act	aDG glyco conf
CCCCCCCCN1C(=O)[C@@H](CC(=O)NCc2ccccc2)C[C@@]2(C(=O)OC)C1=C[C@H](COCc1ccccc1)O[C@@H]2C	8	/	/	/	/	/	/
COC(=O)Cc1nnn2c1[C@H](C)[C@@H](OC)c1ccccc1-2	3	/	/	/	/	/	/
CCOC(=O)c1cn2ccc(C)cc2n1	-2	-2	-9	45	-1	20*	1
CCOc1ccc2nc(NC(=O)CSC3=NCCS3)sc2c1	9	-13	-4	-4	99*	3.4*	-1
Cc1ccc2c(c1)-c1c(cnn1CC(=O)NCCc1ccc(Cl)cc1)CO2	0	/	/	/	/	/	/
CCOC(=O)N1CCC(N2C(=O)c3ccc(C(=O)Nc4ccc(F)cc4F)cc3C2=O)CC1	1	2	2	5	/	8.8*	-1
Cc1ccc(S(=O)(=O)N2CCCc3nc(-c4ccc(F)cc4)ccc32)cc1	3	/	/	/	/	/	/
CC1CCCC(C)N1C(=O)CSc1nnnn1Cc1ccccc1 (configuration not stated)	-7	1	2	14	-2	5.6*	-1
Cc1cc(Br)c2nc(-c3ccc(Cl)cc3)c(Cc3cccc(Cl)c3)n2c1	16	/	/	/	/	/	/
COc1ccc(C)cc1NC(=O)c1nn(-c2ccccc2)cc1OC	6	-1	-10	35	0	2.5*	2
C=CCNc1sc(C(=O)C(C)(C)C)c(N)c1C#N	-5	1	-4	-24	3	0	/
O=C(COCc1ccccc1)N1CC[C@H]2[C@H](CCCN2Cc2cc(F)cc(F)c2)C1	-1	/	/	/	/	/	/
O=C1NC[C@@H](Cc2ccc(O)cc2)N(CCc2cc(C(F)(F)F)cc(C(F)(F)F)c2)C1=O	0	/	/	/	/	0	/
NC(CCc1ccccc1)c1csc(Nc2ccc(C(=O)c3ccccc3)cc2)n1 (configuration not stated)	19	/	/	/	/	8.0*	3
CCOC(=O)c1cnc(SCC(=O)Nc2cc(OC)ccc2OC)nc1N	-2	5	1	-4	-2	6.7*	0
O=c1cc(-c2ccccc2)oc2ccc(O)cc12	4	2	0	6	11	2.4*	1
CCC(CC)CC1CN2CCc3cc(OC)c(OC)cc3C2CC1(O)CC (configuration not stated)	-2	/	/	/	/	0	/
Cn1cnc(S(=O)(=O)N2CCN(c3ccc(F)cc3)CC2)c1	-5	-1	-2	43	59	0	/
CCC(CC)C(=O)N(C)c1c(C)nc2c(OCc3cccc(Cl)c3)cccn12	-3	/	/	/	/	2	/
COc1ccc(NC(=S)Nc2cccc([N+](=O)[O-])c2)cc1	2	0	-3	24	8	0	/
C=CCNC(=O)CN(C(=O)Cc1ccc(Cl)nc1)c1cccc(Br)c1	1	/	/	/	/	/	/
Nn1cc(-c2ccccc2)nc1SCC(=O)NC1CCS(=O)(=O)C1 (configuration not stated)	4	2	3	88*	/	6.9*	1
CC1=C(C(=O)OC(C)C)C(c2coc3ccccc3c2=O)C2=C(CCCC2=O)N1 (configuration not stated)	-1	-6	-6	5	4	0	/
O=C(Nc1ccc(Br)cc1)c1ccc(F)c(S(=O)(=O)N2CCN(c3ccccn3)CC2)c1	3	2	-7	-10	-20	8.5*	2

Source: PubChem
